Inconclusive results are not listed. Unmarked numbers belong to inactive results. Calls of active or inactive are those of the source. The call rests on the fitted dose curve; in most records, active means well fitted curve in the direction sought with a large enough effect; inconclusive means small, poorly fitted or top-dose-only effect, or another doubt; inactive means no such curve, though single readings can be large; an effect the other way counts as inactive or inconclusive.
Experiments:
[1] = BET inhibitor-based combinations targeting novel dependencies in MECOM-rearranged (r) AML: SET-2 cell line (AID 2202231); details: SET-2 AML cells viability, CellTiter-Glo luminescence, 48 h; viability: active compounds read low, concentration not given here; further: nearly all actives have a fitted effect of over 35% in size;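 on viability: plate controls were DMSO treated cells for no effect and wells without cells for full effect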
In short: (§1)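 A 48 hr incubation preceded viability reading by CellTiter-Glo, with 15 min room-temperature development. Dose series had 11 points; normalization used DMSO and empty wells; AUC was computed and mean-centered per line as Z-AUC.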

[2] = BET inhibitor-based combinations targeting novel dependencies in MECOM-rearranged (r) AML: OCI-AML3 cell line (AID 2202232); details: Potency: OCI-AML3 viability; further: nearly all actives have a fitted effect of over 35% in size
In short: as §1

[3] = BET inhibitor-based combinations targeting novel dependencies in MECOM-rearranged (r) AML: MV-4-11 cell line (AID 2202233); further: nearly all actives have a fitted effect of over 45% in size
In short: (§2)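 Each compound is tested in an 11-point concentration series against 500 seeded cells/well for 48 hr. The luminescent viability signal is normalized to DMSO and blank wells, then reduced to AUC and a cell-line-centred Z-AUC.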

[4] = BET inhibitor-based combinations targeting novel dependencies in MECOM-rearranged (r) AML: HNT-34 cell line (AID 2202234); further: nearly all actives have a fitted effect of over 35% in size
In short: as §2

[5] = BET inhibitor-based combinations targeting novel dependencies in MECOM-rearranged (r) AML: AML-191 cell line (AID 2202236; further: nearly all actives have a fitted effect of over 35% in size)
In short: as §1

[6] = BET inhibitor-based combinations targeting novel dependencies in MECOM-rearranged (r) AML: AML-194 cell line (AID 2202237; further: nearly all actives have a fitted effect of over 40% in size)
In short: as §1

[7] = BET inhibitor-based combinations targeting novel dependencies in MECOM-rearranged (r) AML: UCSD-AML1 cell line (AID 2202235); further: nearly all actives have a fitted effect of over 40% in size
In short: as §2
Potency means the concentration at half of the fitted maximal effect.

| SMILES | Potency [1] | Potency [2] | Potency [3] | Potency [4] | Potency [5] | Potency [6] | viability [1] [%] | Potency [7] |
| --- | --- | --- | --- | --- | --- | --- | --- | --- |
| C=CC(=O)N1CC[C@@H](Oc2nc(Nc3ccc(N4CCC(N5CCN(C)CC5)CC4)cc3)c(C(N)=O)nc2CC)C1 | 10.2 µM (active) | 4.56 µM (active) | 0.102 µM (active) | 7.23 µM (active) | 4.07 µM (active) | 6.45 µM (active) |  |  |
| OC[C@H]1O[C@@H](S[C@@H]2O[C@H](CO)[C@H](O)[C@H](n3cc(-c4cccc(F)c4)nn3)[C@H]2O)[C@H](O)[C@@H](n2cc(-c3cccc(F)c3)nn2)[C@H]1O |  | inactive | inactive | inactive | inactive | inactive | 115 |  |
| CC(C)c1ccc(Cn2ccc3c4c(N)nc(NC5CC5)nc4ccc32)cc1 | 0.468 µM (active) | 1.48 µM (active) | 2.09 µM (active) | 1.32 µM (active) | 1.32 µM (active) | 1.48 µM (active) |  |  |
| CN(C)CCNC(=O)NC[C@H]1CC[C@@H]2[C@H](O1)c1cc(C(F)(F)F)ccc1N[C@H]2c1ccccc1 | 0.742 µM (active) | 0.296 µM (active) | 0.296 µM (active) |  | 0.332 µM (active) | 0.332 µM (active) |  | 0.235 µM (active) |
| NC[C@H]1O[C@H](O[C@H]2[C@H](O)[C@@H](O[C@H]3O[C@H](CO)[C@@H](O)[C@H](N)[C@H]3O)[C@H](N)C[C@@H]2N)[C@H](N)C[C@@H]1O |  | inactive | inactive |  | inactive |  | 115 | inactive |
| C=C1C[C@@H]2CC[C@@]34C[C@H]5O[C@H]6[C@@H](O3)[C@H]3O[C@H](CC[C@@H]3O[C@H]6[C@H]5O4)CC(=O)C[C@@H]3[C@@H](OC)[C@@H](C[C@H](O)CN)O[C@H]3C[C@H]3O[C@@H](CC[C@@H]1O2)C[C@@H](C)C3=C | 0.152 µM (active) | 0.0015 µM (active) | 0.0017 µM (active) |  | 0.0015 µM (active) | 0.0019 µM (active) |  | 0.0011 µM (active) |
| C[C@@H]1CC(=O)Nc2cccc(-c3ccc4c(c3)c(-c3cnn(C)c3)nn4C)c2N1 | 6.61 µM (active) | 6.61 µM (active) | 5.25 µM (active) |  |  | 6.61 µM (active) |  | 2.63 µM (active) |
| N=C1CCCN1Cc1[nH]c(=O)[nH]c(=O)c1Cl |  | inactive | inactive |  | inactive | inactive | 111 | inactive |
| COc1cc2ncn(-c3cc(OCc4ccccc4C(F)(F)F)c(C(N)=O)s3)c2cc1OC | 1.86 µM (active) | 1.18 µM (active) | 2.09 µM (active) |  | 1.48 µM (active) | 1.05 µM (active) |  | 2.35 µM (active) |
| COc1ccc(S(=O)(=O)N2CCc3cccc(-c4ccncc4)c32)cc1 | 1.66 µM (active) | 1.05 µM (active) | 1.18 µM (active) |  | 1.05 µM (active) | 0.934 µM (active) |  | 1.18 µM (active) |
| c1ccc2[nH]c(-c3cscn3)nc2c1 |  | inactive | inactive |  | 18.6 µM (active) | 18.6 µM (active) | 111 | inactive |
| NC1CCCN(c2c(/C=C3\SC(=O)NC3=O)cccc2-c2ccccc2)C1 (configuration not stated) | 5.9 µM (active) | 0.235 µM (active) | 1.18 µM (active) |  | 18.6 µM (active) |  |  | 0.59 µM (active) |
| CN(C)Cc1ccc(S(=O)(=O)n2ccc(/C=C/C(=O)NO)c2)cc1 | 3.72 µM (active) | 5.25 µM (active) | 2.35 µM (active) |  | 4.17 µM (active) | 5.9 µM (active) |  | 4.68 µM (active) |
| CCC(C)CNCC(=O)N1CCc2sccc2C1c1cccc(C)n1 (configuration not stated) |  | inactive | inactive |  | inactive | inactive | 95.4 | inactive |
| C[C@@]12O[C@@H](C[C@]1(O)CO)n1c3ccccc3c3c4c(c5c6ccccc6n2c5c31)CNC4=O | 0.417 µM (active) | 0.417 µM (active) | 0.0118 µM (active) |  | 0.0525 µM (active) |  |  | 0.118 µM (active) |
| CC(=O)N[C@H]1[C@H](O[C@@H]2c3ccc(c(Cl)c3)Oc3cc4cc(c3O[C@@H]3O[C@H](CO)[C@@H](O)[C@H](O)[C@H]3NC(=O)CCCCCCCC(C)C)Oc3ccc(cc3Cl)C[C@H]3NC(=O)[C@H](N)c5ccc(O)c(c5)Oc5cc(O)cc(c5)[C@H](NC3=O)C(=O)N[C@H]4C(=O)N[C@H]3C(=O)N[C@@H]2C(=O)N[C@@H](C(=O)O)c2cc(O)cc(O[C@H]4O[C@H](CO)[C@@H](O)[C@H](O)[C@@H]4O)c2-c2cc3ccc2O)O[C@H](CO)[C@@H](O)[C@@H]1O |  | inactive | inactive |  | inactive | inactive | 113 | inactive |

From PubChem BioAssay (NCATS)
